Measurements: ChEMBL document CHEMBL4513137, “CO-ADD screening of University of Manchester (UK) compounds”
Potency and affinity values are given separately.

Key:
Klebsiella pneumoniae = conditions: Concentration 32 ug.mL-1; ASSAY_TEST Inhibition of Bacterial Growth; detection method Absorption (OD600); MEDIA CAMHB; plate type 384well; NBS; CORNING #3640; time 18 hr
Candida albicans = conditions: 32 ug/mL
Cryptococcus neoformans = conditions: Concentration 32 ug.mL-1; ASSAY_TEST Inhibition of Fungal Growth; detection method Resazurin; Absorption (OD600-OD570); plate type 384well; NBS; CORNING #3640

| SMILES | Inhibition (Klebsiella pneumoniae) [%] | Inhibition (Candida albicans) [%] | Inhibition (Cryptococcus neoformans) [%] |
| --- | --- | --- | --- |
| COc1ccc(Nc2ccccc2-c2ccc([N+](=O)[O-])cc2)cc1 | 12.08 | 5.77 | 2.27 |
| O=[N+]([O-])c1ccc(-c2ccccc2N(Cc2ccccc2)c2ccccc2)cc1 | 8.4 | 8.51 | 2.22 |
| O=[N+]([O-])c1ccc(-c2ccccc2Nc2ccccc2)c(Cl)c1 | 13.74 | 10.1 | 1.38 |
| COc1cc([N+](=O)[O-])ccc1-c1c(Nc2ccccc2)cccc1OC | 14.15 | 5.26 | -2.27 |
| Cc1cc([N+](=O)[O-])ccc1-c1ccccc1N(C)c1ccccc1 | -15.08 | 5.96 | -0.44 |
| COc1cccc(Nc2ccccc2)c1-c1ccc([N+](=O)[O-])cc1 | -2.96 | 7.07 | 1.49 |
| CN(c1ccccc1)c1ccccc1-c1ccc([N+](=O)[O-])cc1 | 13.85 | 4.63 | 1.49 |
| c1ccc(Nc2ccccc2-c2ncccn2)cc1 | 8.33 | 12.1 | 7.92 |
| CC(=O)c1ccc(-c2ccccc2Nc2ccccc2)cc1 | 4.21 | 1.55 | 0.86 |
| O=[N+]([O-])c1cc(Cl)c(-c2ccccc2Nc2ccccc2)c(Cl)c1 | -1.39 | 6.95 | -0.86 |
| COc1cccc(Nc2ccccc2)c1-c1c(Cl)cc(Br)cc1Cl | 24.48 | 23.8 | 9.7 |
| O=[N+]([O-])c1ccc(-c2ccccc2Nc2ccccc2Br)cc1 | 7.18 | 4.47 | 1.33 |
| COc1cc([N+](=O)[O-])ccc1-c1ccccc1Nc1ccccc1 | 18.46 | 5.71 | -0.44 |
| CC[C@@H](Nc1ccccc1-c1c(Cl)cc(Br)cc1Cl)c1ccccc1 | 20.15 | 9.45 | 0.76 |
| O=[N+]([O-])c1ccc(-c2ccccc2Nc2ccccc2)cc1 | -3.59 | 9.3 | 1.06 |
| O=[N+]([O-])c1ccc(-c2ccccc2Nc2ccccc2)cc1F | 14.23 | 8.22 | 3.42 |
| Cc1cc(C)c(Nc2ccccc2-c2ccc([N+](=O)[O-])cc2)c(C)c1 | -16.56 | 7.08 | 1.01 |
| Clc1cc(Br)cc(Cl)c1-c1ccccc1Nc1ccccc1 | 1.2 | 5.55 | 2.48 |
| O=[N+]([O-])c1ccc(-c2c(Nc3ccccc3)ccc3ccccc23)cc1 | -5.26 | 1.64 | 0.54 |
| N#Cc1ccc(-c2ccccc2Nc2ccccc2)cc1 | 9.14 | 10.8 | 2.95 |
| O=[N+]([O-])c1ccc(-c2cccc3c2[nH]c2ccccc23)cc1 | 2.37 | 4.69 | -0.08 |
| O=[N+]([O-])c1ccc2c3ccccc3n(-c3ccccc3)c2c1 | 5.72 | 8.19 | 2.74 |
| Cc1cccc(C)c1Nc1ccccc1-c1ccccc1[N+](=O)[O-] | 2.08 | 6.73 | 4.1 |
| O=[N+]([O-])c1ccc(-c2c(Nc3ccccc3)cccc2-c2ccccc2)cc1 | 6.43 | 7.71 | 2.38 |
| O=[N+]([O-])c1ccc(-c2ccccc2Nc2ccccc2)cc1C(F)(F)F | 20.57 | 12.5 | 2.9 |
| COc1cccc(N(C)c2cccc(OC)c2-c2ccc([N+](=O)[O-])cc2C)c1 | 4.9 | 3.58 | -0.6 |
| Cc1ccccc1Nc1ccccc1-c1ccc([N+](=O)[O-])cc1 | -1.35 | -0.09 | -1.9 |
